Shiga inhibitor: blocks Shiga toxin action in Vero cells; Vero cells, Shiga toxin protein synthesis inhibition reporter; hit rate 9.2% among 290,000; inhibition, % at 38.7 µM; in the data active means inhibition mostly above about 28%, no sharp cut-off; inactive means mostly below about 43%; further: 0% is about no effect
Cycloheximide cs: counter-screen hit for Shiga toxin inhibitors, cycloheximide | cell reporter, cycloheximide protein synthesis inhibition counterscreen | max response, % | hit rate 12% among 300,000; in the data active means max response mostly above about 13%, no sharp cut-off; inactive means mostly below about 14%; further: read at 38.3 µM for the half of the compounds with a filed dose; 0% is about no effect
LASV entry inh: inhibitors of Lassa virus binding or cell entry; Lassa virus pseudotype entry inhibition, cell reporter; Potency, µM (titrated, usually from 37.9 µM), for the others: top-dose activity change, negative = inhibition, hits mostly inhibitors; hit rate 1.2% among 300,000; AID 540256; calls by dose curve; tested in HEK293 cells; further: potency means the concentration at half of the fitted maximal effect; on the % scale 0 is the no-effect control and ±100 the full control effect; nearly all actives have a fitted effect of over 50% in size
Marburg entry inh: Marburg virus entry inhibition; hit rate 1.8% among 300,000; Marburg virus pseudotyped entry inhibition, cell reporter; AID 540276; Potency, µM (series often up to 37.8 µM), inactives show top-dose activity change, negative = inhibition, actives largely listed as inhibitors; calls by dose curve; tested in HEK293 cells; further: potency means the concentration at half of the fitted maximal effect; on the % scale 0 is the no-effect control and ±100 the full control effect
* marks the source's active call; other numbers are inactive results; i = inactive; ? = inconclusive; · = no result shown; [ ] = remark or other dose. A selection: hits, their analogues and other compounds. The true share with any hit is near 12%.

SMILES	Shiga inhibitor	Cycloheximide cs	LASV entry inh	Marburg entry inh
CCCn1nc(C(=O)NNC(=O)CCCOc2ccc(C)cc2)c2ccccc2c1=O	2	-2	15%	3%
Nc1ccccc1SCc1ccccc1Cl	56*	25*	-4%	?
CCOC(=O)c1c(C)nc(C(Cl)(Cl)Cl)nc1N	56*	18*	20%[46.1 µM]	16%[46.1 µM]
O=c1[nH]cnc2nn(-c3ccccc3)nc12	84*	14	9%	?
COc1cccc(C(=O)NC(=S)NCc2ccco2)c1	40*	23*	?	?
COc1ccc(OC)c(S(=O)(=O)NC(N)=NCCc2ccccc2)c1	25	-7	·	·
CN(C)CCOC1(Cc2ccc(F)cc2)CCC(C(C)(C)C)CC1 (stereo not given)	·	·	?	11µM*
Cc1cc(C)nc(NC(N)=NCCc2ccccc2)n1	·	·	?	7.1µM*
CC(C)OC(=O)Cn1cc(C#N)c2ccccc21	7	-5	-2%	11%[46.1 µM]
O=C(Nc1ccccc1F)NC1CCCc2ccccc21 (stereo not given)	34*	12	-11%[46.1 µM]	26%[46.1 µM]
N#Cc1c(N)nc(N)nc1Nc1ccc(Br)cc1	90*	41*	1%[46.1 µM]	?
CCCNC(=S)Nc1ccc(Cl)cc1Cl	41*	1	7%	?
O=C(/C=C/c1ccc(Cl)cc1)Nc1ccccc1N1CCOCC1	11	1	-3%	2%
N=C(N)SCc1nc2ccccc2c(=O)n1-c1ccccc1	68*	45*	8%	?
CCOc1ccc2oc(=O)cc(CN3CCN(C(=O)c4cccc(F)c4)CC3)c2c1	·	·	-1%[46.1 µM]	-4%[46.1 µM]
O=C(NCc1cccnc1)c1ccc(NC(=O)c2cccc([N+](=O)[O-])c2)cc1	26	-4	0%	1%[46.1 µM]
CCn1cc([N+](=O)[O-])c(C(=O)N2N=C3/C(=C/c4cccs4)CCCC3C2c2cccs2)n1 (stereo not given)	-2	0	?	-28%
CCC(=O)NC(c1ccccc1OC)c1ccc2cccnc2c1O (stereo not given)	19	9	?	4.6µM*
Cc1ccc(NC(=O)c2c(C)nc3ccccn23)cc1C	57*	41*	21%[46.1 µM]	?
O=C(Nc1ccccn1)c1sc2cccc(F)c2c1Cl	11	14	·	?
O=C(N/N=C/c1ccncc1)C1C2CCCCCCC21 (stereo not given)	-8	-4	-3%	-13%
O=C(COc1cccc2c1CCNC2=O)Nc1ccc(Cl)cc1	·	·	-25%	-16%
Cc1cc(NC(=O)c2cccc([N+](=O)[O-])c2)no1	29	-2	-8%	26%
COc1ccc(OCc2cc(C(=O)N(C)C(C)c3ccon3)no2)c(Cl)c1 (stereo not given)	73*	34*	3%	-7%
COc1ccccc1-n1cc(C(=O)NCC(=O)N2CCN(c3ccccc3)CC2)c2ccccc2c1=O	50*	30*	?	-2%
SMILES	Shiga inhibitor	Cycloheximide cs	LASV entry inh	Marburg entry inh
N#Cc1nc(-c2cccc3ccccc23)oc1NCCN1CCOCC1	33	15*	27%	5%
COc1cc(C=C2C(=O)NC(=O)NC2=O)ccc1O	-5	-3	·	·
CN(C)S(=O)(=O)c1cccc(C(=O)N2CCN(Cc3ccccc3)CC2)c1	6	0	-7%	-11%
CC(C)C(=O)NNC(=O)CSc1ncnc2c1cnn2-c1ccccc1Cl	-5	4	·	·
Nc1nc(SCc2ccccc2)ns1	35*	17*	?	?
COc1ccc(-n2nc([N+](=O)[O-])c(=NCc3ccco3)n2O)cc1	80*	30*	-18%[46.1 µM]	?
COc1ccc(S(=O)(=O)Nc2ccc(N3CCOCC3)nc2)cc1	-7	-5	6%	-10%[46.1 µM]
O=C(COc1ncnc2ccccc12)c1ccc(Cl)cc1	79*	26*	16%	?
CN(Cc1c(F)cccc1Cl)C(=O)c1ccc(NS(=O)(=O)c2ccc3[nH]c(=O)[nH]c3c2)cc1	·	·	6%	?
Cc1nn(-c2ccc(N3CCCC3)nn2)c(C)c1CCC(=O)NCc1ccccc1F	·	·	4%[46.1 µM]	·
CCOc1ccc(NC(=O)CN2C(=O)C(C)SC(C)C2=O)cc1 (stereo not given)	54	25*	8%	1%[46.1 µM]
O=C(Nc1ccccc1)c1ccc(NC(=O)C2CC2)cc1	42*	32*	1%[46.1 µM]	21%[46.1 µM]
COc1cc(-c2nnc(SCC(=O)Nc3ccc(F)c(Cl)c3)o2)cc(OC)c1OC	·	·	0%[46.1 µM]	-5%[46.1 µM]
Cc1ccc(S(=O)(=O)N2CC=C(c3c(C)n(CC(=O)N4CCCC4)c4ccccc34)CC2)cc1C	-3	-5	-19%[46.1 µM]	?
CC(=O)OCCOc1nc(N(C)C)nc(N(C)C)n1	-4	1	-6%	6%
Cc1ccc(NC(=O)Nc2ccc3c(c2)nc(C)n3C)cc1C	108*	45*	·	·
COC(=O)C1=C(C)N(Cc2ccccc2)C(=NCC(C)C)NC1c1ccc(Br)cc1 (stereo not given)	·	·	·	5%[14.2 µM]
O=C(O)c1cccc(Cn2c(Cl)c(/C=N/NC(=O)c3cccc(O)c3)sc2=O)c1	75*	24*	-16%	-4%[46.1 µM]
Cc1ccc(N)c(Cl)c1	-9	-6	·	·
Cc1cc(C2=NNC(=Nc3ccccc3)SC2)c(C)n1C	69*	35*	·	·
O=C(N/N=C/c1ccc2c(c1)OCO2)c1ccc(COc2cccc3cccnc23)cc1	82*	36*	·	·
O=C(O)CCC(CP(=O)(O)O)C(=O)O (stereo not given)	-6	-4	·	·
O=C(Cn1cnc2ccccc21)c1ccc(Br)cc1	24	22*	20%	25%[46.1 µM]
CCC(=O)N1CCN(c2ccc(NC(=O)c3ccc([N+](=O)[O-])o3)cc2Cl)CC1	-35	-23	?	?
Cc1ccc(NS(=O)(=O)c2ccc(C(=O)N3CCN(c4ncccn4)CC3)cc2)cc1	16	-2	7.9µM*	?
SMILES	Shiga inhibitor	Cycloheximide cs	LASV entry inh	Marburg entry inh
C(=N\Nc1nc(Nc2ccccc2)nc(N2CCCCC2)n1)/c1ccco1	32*	28*	·	·
c1ccc(-c2csc(-c3ccc(-c4csnn4)cc3)n2)cc1	17	7	·	·
COc1ccc(C(=O)/C=C/Nc2ccccn2)c(OC)c1	57*	52*	?	?
COC(=O)c1ccccc1OCCCOc1ccc(C=O)cc1OC	86*	37*	2%	26%
Cc1ccc(-n2c(CNCc3ccc(F)cc3)nc3ccccc3c2=O)cc1	14	15*	·	·
O=c1oc(-c2cccs2)nc2sc3c(c12)CCCC3	0	-2	?	-40%
COc1ccccc1C(=O)Nc1ccc(S(=O)(=O)Nc2cnc3ccccc3n2)cc1	-7	1	-12%	-1%
COC(=O)c1ccc(N2CCN(C)CC2)c(NC(=O)COc2ccccc2)c1	-8	-2	-30%	?
O=[N+]([O-])c1ccc2nc(NN=Cc3ccc(O)cc3)sc2c1	·	·	-25%[46.1 µM]	?
COc1ccc(C)cc1NC(=O)CNc1ccc(C(C)=O)cc1	-9	-3	-6%	?
Cc1cc(C)cc(NC(=O)NCC(O)COc2ccc([N+](=O)[O-])cc2)c1 (stereo not given)	-3	5	·	·
O=c1cc(CCl)[nH]c2nc3ccccc3n12	14	-3	·	·
N=c1oc2c3c4c(cc2cc1C(=O)Nc1ccccc1)CCCN4CCC3	28	23*	?	-2%
CC1=C(C)CC2(SC1)C(=O)N(c1ccccc1)N=C2N (stereo not given)	48*	23*	25%	?
C/C(=N\NC(=S)Nc1ccc(C(C)C)cc1)c1ccc2c(c1)OCO2	35*	11	?	0%

Screening data: PubChem, National Center for Advancing Translational Sciences (NCATS)
